Hit rate of the full screen: of about 350,000 compounds, about 1,900 (0.54%) were called active.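 How the source made its calls: active means mean inhibition across replicates at least about 35%, with every replicate also reaching that limit (limit read from the data); inconclusive means only one of the two criteria met; inactive means neither criterion met.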 For the sample, actives were picked, then their nearest neighbours and some compounds at random.

For this assay, the target named is Caspase-6 (Homo sapiens) (UniProt P55212). Kind of assay: inhibition of CASP6 peptide cleavage – biochemical, VEID-R110 fluorescence, single point, set 2, primary screen (AID 686996).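 Further: 0% = median of neutral control wells and 100% = no fluorescence left.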 The following applies: purified caspase-6, Z-VEID-R110 cleavage fluorescence; at 12.5 µM; hits give high values.
Caspase-6 (Homo sapiens), sequence (P55212 24-179 limits assumed): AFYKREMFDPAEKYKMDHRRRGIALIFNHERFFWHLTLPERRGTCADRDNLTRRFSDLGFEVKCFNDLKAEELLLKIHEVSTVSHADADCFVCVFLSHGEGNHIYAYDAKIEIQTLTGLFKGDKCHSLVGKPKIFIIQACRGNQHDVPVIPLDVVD
Caspase-6 (Homo sapiens), sequence (P55212 194-293 limits assumed): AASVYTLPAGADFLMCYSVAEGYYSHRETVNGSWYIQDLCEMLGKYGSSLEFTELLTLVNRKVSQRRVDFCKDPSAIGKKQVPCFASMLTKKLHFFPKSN
In the case of `CN1C(=O)c2cc(NC(=O)C3CC3)ccc2OC[C@@H]2O[C@@H](CC(=O)NCC3CCCCC3)CC[C@@H]21`, the inhibition was -1.04% (inactive).

Regarding `Cc1ccccc1-c1ccc2c(c1)O[C@@H](CN(C)Cc1ccncc1)[C@@H](C)CN([C@H](C)CO)S2(=O)=O`, the inhibition is 2.69% (inactive).

In the case of `COc1ccc(-c2cc3ncccc3cn2)cc1`, the inhibition was 1.91% (inactive).

For `C[C@@H]1CCCCO[C@H](CN(C)S(=O)(=O)c2cccs2)[C@H](C)CN([C@@H](C)CO)C(=O)c2cc(NC(=O)Nc3ccc4c(c3)OCO4)ccc2O1`, the inhibition is -0.622% (inactive).

For the compound `C#CCNc1ccc(C(=O)OCC)cc1`, the inhibition is -1.16% (inactive).

Take `Cc1cc(/C=N/Nc2ccc([N+](=O)[O-])cn2)c(C)n1-c1cccc(C(=O)O)c1`: the inhibition was 40.7% (active).

As to `CCOc1ccc(CCNC(=O)Nc2ccccc2)cc1OCC`, the inhibition is -1.26% (inactive).

With `COc1ccc(S(=O)(=O)Nc2cccc3c2O[C@@H](CN(C)C(=O)Nc2ccccc2)[C@@H](C)CN([C@@H](C)CO)C3=O)cc1`, the inhibition is -2.16% (inactive).

Regarding `C/C=C/c1ccc([C@@H]2[C@H](CO)N(S(=O)(=O)Cc3ccccc3)C23CN(C(=O)C2CCOCC2)C3)cc1`, the inhibition was 0.958% (inactive).

With `C[C@@H]1CN([C@@H](C)CO)C(=O)c2cc(NS(=O)(=O)c3ccc(Cl)cc3)ccc2O[C@H]1CN(C)S(=O)(=O)c1cn(C)cn1`, the inhibition was -0.705% (inactive).

Take `C[C@@H](NC(=O)C[C@H]1CC[C@@H](NC(=O)Cc2ccccn2)[C@@H](CO)O1)c1ccccc1`: the inhibition is -7.46% (inactive).

As to `O=C(O)CCn1c(O)c(C=C2N=c3ccccc3=N2)sc1=S`, the inhibition is 35.5% (active).

`C#CCN1C(Cc2ccccc2)C(=O)O[C@H](C2CCCCC2)[C@@H]1/C=C/C1CC1` (some centres not stated): the inhibition is -4.1% (inactive).

With `C[C@H]1CN([C@@H](C)CO)S(=O)(=O)c2ccc(C#Cc3ccccc3)cc2O[C@@H]1CN(C)C(=O)C1CC1`, the inhibition is 2.82% (inactive).

Regarding `C[C@@H](O)C#Cc1ccc([C@H]2[C@@H](CO)N3CCCCN(S(=O)(=O)c4ccccc4)C[C@@H]23)cc1`, the inhibition is -3.52% (inactive).

In the case of `N#CC1=C(N)Oc2c(ccc3cccnc23)C1c1ccncc1` (configuration not stated), the inhibition is 3.1% (inactive).

`O=C(CCS(=O)(=O)c1ccc(Br)cc1)NCCc1ccc(Cl)cc1`: the inhibition was 49% (active).

`COc1ccc(Cl)cc1N(CC(=O)N/N=C/c1ccc(OCC(N)=O)cc1)S(C)(=O)=O`: the inhibition is 49.4% (active).

Turning to `C[C@H](CO)N1C[C@H](C)[C@H](CN(C)C(=O)Nc2cccc(Cl)c2Cl)OCc2ccccc2-c2ccccc2C1=O`, the inhibition was 0.728% (inactive).

Regarding `Cc1ccc(-c2cnc3c(c2)C(=O)N([C@H](C)CO)C[C@@H](C)[C@@H](CN(C)C(=O)CN(C)C)O3)cc1`, the inhibition is -0.686% (inactive).

`O=C(C[C@@H]1CC[C@H]2[C@@H](COC[C@H](O)CN2C(=O)Nc2ccccc2)O1)NCCc1ccncc1`: the inhibition was 2.19% (inactive).

Take `CCCCCC(=O)Nc1ccc(S(=O)(=O)Nc2ccc(Cl)nn2)cc1`: the inhibition is 9.99% (inactive).

For the compound `C[C@H](O)C#Cc1ccc2c(c1)O[C@H](CN(C)Cc1cccnc1)[C@H](C)CN([C@H](C)CO)S2(=O)=O`, the inhibition was -2.82% (inactive).

Consider `C[C@@H]1CN([C@H](C)CO)S(=O)(=O)c2ccc(C#C[C@@H](C)O)cc2O[C@H]1CN(C)C(=O)CC1CC1`, for which the inhibition was 0.478% (inactive).

Take `CCN=c1sc(C(=O)Nc2ccccc2)c(C)n1CC`: the inhibition is 67.5% (active).

As to `C[C@H](CO)N1C[C@H](C)[C@H](CN(C)C(=O)C2CCOCC2)Oc2ncc(-c3ccccc3F)cc2C1=O`, the inhibition is -2.04% (inactive).

As to `CCOC(=O)c1ccc(NC(=O)Cc2cccs2)cc1`, the inhibition is 0.303% (inactive).

As to `CNS(=O)(=O)c1cccc(C(=O)OCC(=O)N2c3ccccc3NC(=O)C2(C)C)c1`, the inhibition was 35.9% (active).

`O=C(O)Cn1cnc2c(NCc3ccccc3)ncnc21`: the inhibition is -2.69% (inactive).

For `CC(=O)N1c2ccc(S(=O)(=O)N3CCC(C(=O)NCc4ccc(F)cc4)CC3)cc2CC1C` (configuration not stated), the inhibition is 22.3% (inactive).

With `C[C@H](CO)N1C[C@H](C)[C@H](CN(C)C(=O)C2CCC2)Oc2ncc(C#CCc3ccccc3)cc2C1=O`, the inhibition was -2.13% (inactive).

In the case of `Cc1ccc(S(=O)(=O)Nc2ccc3c(c2)C(=O)N(C)[C@H]2CC[C@H](CC(=O)O)O[C@H]2CO3)cc1`, the inhibition was 0.009% (inactive).

Consider `C[C@@H]1CCCCO[C@@H](CN(C)S(=O)(=O)c2ccccc2)[C@@H](C)CN([C@@H](C)CO)C(=O)c2cc(NS(=O)(=O)c3cn(C)cn3)ccc2O1`, for which the inhibition was 2.27% (inactive).

`C[C@@H]1CN([C@H](C)CO)C(=O)Cc2cc(NC(=O)NC3CCCCC3)ccc2O[C@H]1CN(C)S(=O)(=O)c1ccc(Cl)cc1`: the inhibition is 0.436% (inactive).

Consider `O=C(C[C@H]1CC[C@@H]2[C@H](COC[C@@H](O)CN2C(=O)Nc2cccc(F)c2)O1)NCc1ccccc1F`, for which the inhibition was 0.624% (inactive).

Turning to `CCCNC(=O)C[C@H]1C[C@@H]2c3cc(NS(=O)(=O)c4cccc(OC)c4)ccc3O[C@@H]2[C@@H](CO)O1`, the inhibition is 2.43% (inactive).

As to `CCN1CCN(C(=O)N[C@@H](C(=O)N[C@@H]2C(=O)N3C(C(=O)O)=C(CSc4nnnn4C)CS[C@H]23)c2ccc(O)cc2)C(=O)C1=O`, the inhibition is 0.383% (inactive).

On to `Cc1noc(C)c1NC(=O)N(C)C[C@H]1Oc2c(NC(=O)c3nc4ccccc4s3)cccc2C(=O)N([C@@H](C)CO)C[C@@H]1C`, for which the inhibition was -1.84% (inactive).

For the compound `CN(CCOc1ccccc1)C(=O)c1cc(-c2ccco2)nc2ccccc12`, the inhibition is 4.78% (inactive).

For the compound `Cc1ccc(S(=O)(=O)N[C@H]2CC[C@H](CC(=O)O)O[C@H]2CO)cc1`, the inhibition is 3% (inactive).

As for `O=C(NC(=O)N1CCOCC1)c1ccccc1`, the inhibition was -0.559% (inactive).

For `Cc1nc2ccccc2c(=O)n1-c1ccc(NS(=O)(=O)c2ccc(F)cc2F)cc1`, the inhibition was 49.9% (active).

As to `O=C(O)c1ccc(NS(=O)(=O)c2cccc3nsnc23)cc1`, the inhibition is 4.06% (inactive).

On to `Cc1nnc(SCC(=O)Nc2ccc(S(=O)(=O)Nc3ccc(Cl)nn3)cc2)s1`, for which the inhibition was 35.3% (active).

Take `O=C(CCc1nc2sc3c(c2c(=O)[nH]1)CCCC3)NCC(=O)Nc1ccccc1Br`: the inhibition was 36.7% (active).

In the case of `C=C1c2c(Cl)ccc(O)c2C(O)=C2C(=O)[C@]3(O)C(O)=C(C(N)=O)C(=O)[C@@H](N(C)C)[C@@H]3[C@@H](O)C12` (some centres not stated), the inhibition was 73.9% (active).

In the case of `CNC(=O)COc1ccc(S(=O)(=O)Nc2ccccc2)cc1`, the inhibition is 0.091% (inactive).

Turning to `O=C(Nc1ccc2cn[nH]c2c1)c1ccc(S(=O)(=O)N2CCOCC2)cc1`, the inhibition was 0.612% (inactive).

In the case of `Cn1c2c(c(=O)n(C)c1=O)C(c1cccc(F)c1)C(C#N)=C(N)O2` (configuration not stated), the inhibition is 1.86% (inactive).

In the case of `O=C(C[C@@H]1CC[C@H]2[C@@H](COC[C@H](O)CN2C(=O)Nc2ccccc2)O1)NCc1ccccc1F`, the inhibition was -1.64% (inactive).

As to `CN(C)CC(=O)N[C@H]1CC[C@H](CCNC(=O)Nc2ccc(F)cc2)O[C@H]1CO`, the inhibition is 2.23% (inactive).

On to `CC(C)(C)S(=O)N1Cc2cc(C(=O)O)nc(-c3cccc(-c4cc5ccccc5o4)c3)c2[C@@H]1CCO` (some centres not stated), for which the inhibition is 37.1% (active).

For the compound `COC(=O)c1ccc(COc2ccc(/C=C/C(=O)c3ccc(OC)c(CSCC(=O)O)c3)cc2OC)cc1`, the inhibition is 41% (active).

Take `COc1ccc(NC(=O)c2sc(=O)n(Cc3ccc(S(=O)(=O)N(C)C)cc3)c2C)cc1`: the inhibition was -0.522% (inactive).

`O=C(CCC(=O)c1ccccc1)NCc1cccc(C(F)(F)F)c1`: the inhibition is -0.291% (inactive).

Consider `O=C(Cn1cnc2ccccc21)N/N=C/c1ccco1`, for which the inhibition is 1.45% (inactive).

With `Cc1cc(/C=C2/SC(=O)N(CC(=O)OC(C)C)C2=O)c(C)n1C`, the inhibition was 1.11% (inactive).

Consider `C[C@H](CO)N1C[C@H](C)[C@H](CN(C)Cc2ccc(C(F)(F)F)cc2)OCCCC[C@H](C)Oc2ccc(NS(=O)(=O)c3ccc(Cl)cc3)cc2C1=O`, for which the inhibition was 0% (inactive).

`CCOc1cc(C(=O)O)ccc1OCCOc1ccccc1`: the inhibition was 35.6% (active).

Take `CCOc1ccccc1NC(=O)Cc1cccs1`: the inhibition was 39.6% (active).

For the compound `O=C(C[C@H]1CC[C@@H](NC(=O)Nc2ccc(F)cc2)[C@H](CO)O1)NCc1cccc(F)c1`, the inhibition was -1.29% (inactive).

For the compound `O=C(NC[C@@H]1N[C@@H](CO)[C@H]1c1ccc(-c2cccnc2)cc1)c1cccc(F)c1`, the inhibition is 0.599% (inactive).

As to `O=C(C1CCCC1)N1CC(=O)N2[C@H](C1)[C@@H](c1ccc(-c3cccnc3)cc1)[C@@H]2CO`, the inhibition is -0.455% (inactive).

For `Cc1ccccc1NC(=O)CSC(=O)c1ccccc1`, the inhibition is 1.82% (inactive).

With `COc1ccc(S(=O)(=O)Nc2cccc3c2O[C@H](CN(C)Cc2ccc4c(c2)OCO4)[C@H](C)CN([C@@H](C)CO)C3=O)cc1`, the inhibition is 0.634% (inactive).

Regarding `O=C(O)CCC(=O)NCc1ccc2[nH]c3c(c2c1)CCCC3`, the inhibition is 41.9% (active).

For `COc1ccc2c3c([nH]c2c1)[C@H](CO)N(Cc1nccs1)CC31CCN(Cc2cccnc2)CC1`, the inhibition was 1.89% (inactive).

For `O=C(c1snnc1-c1ccccc1)N1CCOCC1`, the inhibition was -0.096% (inactive).

For the compound `C[C@@H]1CN([C@@H](C)CO)C(=O)c2cccc(NS(=O)(=O)c3ccc(Cl)cc3)c2O[C@@H]1CN(C)Cc1ccccc1`, the inhibition was 0.793% (inactive).

As for `COC(=O)C(=Nc1ccccc1)/C(C(=O)C(=O)N(C)c1ccccc1)=C(\O)c1ccc(Cl)cc1`, the inhibition is 40.1% (active).

Turning to `CCOC(=O)c1ccc(NC(=O)c2c(NCc3ccccc3)[nH]c(=O)[nH]c2=O)cc1`, the inhibition is 0.97% (inactive).

As for `CCC(=O)N1C[C@@H](C)[C@H](OC)CN(C)C(=O)c2cc(NC(=O)NC3CCCC3)ccc2OC[C@H]1C`, the inhibition was 0.917% (inactive).

The inhibition is the relative decrease from the control value, in per cent.
